In PubChem BioAssay (NCI):
The panel holds about 79,000 compounds, 15% with a hit somewhere; the sample as a whole holds those more often. Cut-off read from the data, not from the text of the source: active = growth inhibition above about 70%; inactive = the rest.

Columns and labels:
[1] = NCI Yeast Anticancer Drug Screen. Data for the rad50 strain (AID 155);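 note: 0% = growth of vehicle-only cultures of the same strain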; conditions: S. cerevisiae rad50 strain growth inhibition; at 50.0 µM; active compounds read high
Summary of the method: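 Compounds were tested on a yeast strain with an engineered DNA damage repair alteration; the reported value is growth inhibition normalised to vehicle treatment.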

[2] = NCI Yeast Anticancer Drug Screen. Data for the mec2-1 strain (AID 157); conditions: S. cerevisiae mec2-1 strain, at 50.0 µM, active compounds read high
Summary of the method: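 Mutant yeast (mec2-1) grown with compound; growth inhibition relative to vehicle control reported.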

[3] = NCI Yeast Anticancer Drug Screen. Data for the sgs1 mgt1 strain (AID 161);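 note: 0% = growth of cultures given vehicle only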; conditions: S. cerevisiae sgs1 mgt1 strain, at 50.0 µM, active compounds read high
Summary of the method: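 This yeast growth screen uses a strain with defined DNA-repair lesions; compound-treated growth is compared with vehicle-treated growth.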

[4] = NCI Yeast Anticancer Drug Screen. Data for the cln2 rad14 strain (AID 165);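 note: 0% = growth equal to vehicle treated cultures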; conditions: S. cerevisiae cln2 rad14 strain, at 50.0 µM, active compounds read high
Summary of the method: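 Readout is yeast growth inhibition versus vehicle-treated controls, using a strain with cln2 and rad14 alterations exposed to compound.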

[5] = NCI Yeast Anticancer Drug Screen. Data for the bub3 strain (AID 167); conditions: S. cerevisiae bub3 mutant strain, at 50.0 µM, active compounds read high
Summary of the method: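 Growth of a checkpoint-deficient yeast mutant is measured after compound exposure. Values represent inhibition relative to vehicle.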

[6] = NCI Yeast Anticancer Drug Screen. Data for the mlh1 rad18 strain (AID 175); conditions: S. cerevisiae mlh1 rad18 strain growth inhibition; at 50.0 µM; active compounds read high
Summary of the method: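 Genetically defined yeast (DNA repair-deficient) exposed to compounds; growth inhibition determined relative to vehicle.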

Measured: growth inhibition

CN(C)c1nnnn1Cc1ccccc1
inactive: [1] -1.35% | [2] -3.8% | [3] -7.25% | [4] -26.3% | [5] 5.65% | [6] 1.8%

CCCCCCCCSC#N
inactive: [1] 7.95% | [2] -11% | [3] -3.6% | [4] 23.9% | [5] 2% | [6] -1.4%

Cc1cccc(Oc2ccc(C(F)(F)F)cc2[N+](=O)[O-])c1C
inactive: [1] -32.2% | [2] -2.15% | [3] 2.55% | [4] -45.4% | [5] 45.3% | [6] -15.2%

O=C(O)c1cnc2cc3c(cc2c1Nc1cccc(Cl)c1)OCO3
inactive: [1] -2.25% | [2] -4.05% | [3] 4.45% | [4] -27.5% | [5] -8.6% | [6] -12.6%

C=CCNC(=O)c1ccc[n+](CC(=O)Nc2ccccc2)c1
inactive: [1] 1% | [2] -9.75% | [3] -1.1% | [4] 9.8% | [5] 2.3% | [6] -7.6%

O=C(CCCCC(=O)N1CCOCC1)N1CCOCC1
inactive: [1] -9.3% | [2] -21.9% | [3] -2.45% | [4] -19.6% | [5] 2.1% | [6] -9.4%

COc1ccc(C(C#N)NNc2nc(C)cc(=O)[nH]2)cc1OC (stereo unspecified)
inactive: [1] -60.1% | [2] -47.5% | [3] -43.2% | [4] -19.6% | [5] -30.9% | [6] -47%

O=S1(=O)C(c2ccccc2)C(N2CCCCC2)C1C1CC2c3ccccc3C1c1ccccc12 (stereo unspecified)
inactive: [1] 19.5% | [2] 32.6% | [3] 2.9% | [4] -28% | [5] 28.9% | [6] 30.2%

C(=C\CSc1ccccn1)/CSc1ccccn1
inactive: [1] 50% | [2] 6.4% | [3] 56.6% | [4] 18.6% | [5] 49.4% | [6] 25%

O=C1OC(=O)C2=C1C1C=CC2CC1
inactive: [1] 3.4% | [2] -7.05% | [3] 3% | [4] 0% | [5] -9.05% | [6] 13.4%

CC1(C)C(CCO)CC1CCO (stereo unspecified)
inactive: [1] 2.25% | [2] -2.5% | [3] -1.45% | [4] -0.45% | [5] 0.4% | [6] -7.5%

FC1(F)SC2c3ccccc3CC2C1(F)F (stereo unspecified)
inactive: [1] 20.4% | [2] 6.15% | [3] 7.75% | [4] -47.2% | [5] 8.35% | [6] 9.95%

CC(=O)NCC(C)(C)C
inactive: [1] 2.15% | [2] 10.8% | [3] -12.7% | [4] -16.2% | [5] -32% | [6] -12.8%

Nc1ccc(C(=O)OCCN2CCN(CCOC(=O)c3ccc(N)cc3)CC2)cc1
inactive: [1] 28.9% | [2] 13.4% | [3] 12.6% | [4] 16.2% | [5] 1.6% | [6] 28.4%

CC(=O)Oc1ccc2c(-c3ccccc3)c(Oc3ccc(Cl)cc3)c(=O)oc2c1
inactive: [1] -4.2% | [2] -5.05% | [3] -3.7% | [4] -16.1% | [5] 3.3% | [6] 4.35%

CC(CO)CCNc1ncnc2c1ncn2CCC(=O)O (stereo unspecified)
inactive: [1] -8.7% | [2] 6% | [3] -29.9% | [4] -23.5% | [5] 17.2% | [6] -0.95%

Cn1c(=O)cnc2c3ccccc3ccc21
inactive: [1] 22.8% | [2] 5.15% | [3] 23.6% | [4] 15.8% | [5] 18.4% | [6] 19.6%

OC(CBr)(c1ccccc1)c1ccccc1
inactive: [1] 13.5% | [2] 23.4% | [3] 19.9% | [4] 31.3% | [5] 7% | [6] 24.1%

Nc1ccn(CCC(COCc2ccccc2)COCc2ccccc2)c(=O)n1
inactive: [1] 35.8% | [2] -13.4% | [3] 0.75% | [4] -5.6% | [5] -5.45% | [6] 5.75%

O=C(O)c1c2ccccc2nc2ccccc12
inactive: [1] -17.6% | [2] -17.9% | [3] -17.9% | [4] -34.5% | [5] 15.2% | [6] 57%

COc1cc(NCCC2CCCCN2C)c2ncccc2c1 (stereo unspecified)
inactive: [1] -3.9% | [2] -22.4% | [3] 8.55% | [4] 1.8% | [5] 13.6% | [6] 22.1%
